Some test systems named below: RPMI-8226 leukemia; OVCAR-8 ovarian; OVCAR-5 ovarian; OVCAR-4 ovarian; SK-OV-3 ovarian; IGROV1 ovarian; OVCAR-3 ovarian; HS 578T breast; NCI/ADR-RES ovarian.
Common to all, as to assay: NCI-60 one-dose screen, 48 h (100 = growth as untreated, 0 = no growth, -100 = all killed)
What all share (conditions): 10 µM

About 83,000 compounds went through this panel and 20% of them were active in at least one assay; those are over-represented in the sample as a whole.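 Plates (96-well) were seeded with cells, treated with compound at one concentration, and incubated for 48 hours before percent growth was determined.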 A number with no mark means an inactive call. Active and inactive are the calls of the source. How the source made its calls: active means growth percent below 10; inactive means the rest.

As to `O=C(c1ccccc1)n1ccc(-c2cc3cc(Br)ccc3oc2=O)n1`, the growth was 24.6% in the assay with RPMI-8226 leukemia; 22.5% with OVCAR-8 ovarian; 34.6% with OVCAR-5 ovarian; 26.2% in the assay with OVCAR-4 ovarian; 12.5% with SK-OV-3 ovarian; 16% with IGROV1 ovarian. In addition, the growth is 38.8% with OVCAR-3 ovarian, 48.5% in the assay on HS 578T breast and -2.98% (active) in the assay on NCI/ADR-RES ovarian.
In the case of `CN1CCCN(Cc2ccc(C(=O)Nc3cccc(Nc4ccc5cc(O)ccc5n4)c3)cc2C(F)(F)F)CC1`, the growth is -20.5% (active) in the assay with RPMI-8226 leukemia; 101% in the assay with OVCAR-8 ovarian; 131% in the assay with OVCAR-5 ovarian; 77.2% with OVCAR-4 ovarian; 116% in the assay on SK-OV-3 ovarian; 88.6% in the assay with IGROV1 ovarian. Besides, the growth in the assay with OVCAR-3 ovarian was 76.9%; with HS 578T breast it was 61.9%; in the assay with NCI/ADR-RES ovarian it was 90.7%.
In the case of `COc1ccc(CCN2C(=O)/C(=C/c3csc(C#N)n3)SC2=S)cc1OC`, the growth is -7.56% (active) with RPMI-8226 leukemia; 69.2% in the assay on OVCAR-8 ovarian; 116% with OVCAR-5 ovarian; 66.3% in the assay with OVCAR-4 ovarian; 107% in the assay on SK-OV-3 ovarian; 90.7% in the assay with IGROV1 ovarian. Also, the growth is -17.7% (active) in the assay with OVCAR-3 ovarian, 66.3% in the assay with HS 578T breast and 93.3% in the assay on NCI/ADR-RES ovarian.
As to `CC1=C2C(=C[C@@](C)(COCOCCCl)[C@@H]2O)C(=O)[C@](C)(O)C12CC2`, the growth was 10.1% in the assay with RPMI-8226 leukemia; -38.4% (active) in the assay on OVCAR-8 ovarian; -56.6% (active) in the assay on OVCAR-5 ovarian; -48.6% (active) with OVCAR-4 ovarian; -33.7% (active) in the assay on SK-OV-3 ovarian; -38.5% (active) in the assay with IGROV1 ovarian. Further, the growth in the assay with OVCAR-3 ovarian is -27.4% (active); in the assay on HS 578T breast, -15.8% (active); in the assay with NCI/ADR-RES ovarian, -61.7% (active).
On to `O=C(c1ccc(Cl)cc1)C1[C@H](c2ccc(Br)cc2)[C@@H](c2ccccc2)NC12C(=O)Nc1ccccc12` (stereo partly drawn), for which the growth was -8.78% (active) with RPMI-8226 leukemia; 7.73% (active) in the assay with OVCAR-8 ovarian; -25.8% (active) in the assay with OVCAR-5 ovarian; 12% in the assay on OVCAR-4 ovarian; 12.7% in the assay on SK-OV-3 ovarian; 6.67% (active) with IGROV1 ovarian. Also, the growth was -30.1% (active) in the assay with OVCAR-3 ovarian, -8.79% (active) in the assay with HS 578T breast and -53.1% (active) with NCI/ADR-RES ovarian.
Consider `N[C@@H](CSSC[C@H](N)C(=O)Nc1ccc(OCC2CCCC2)cc1)C(=O)Nc1ccc(OCC2CCCC2)cc1`, for which the growth was -57.3% (active) in the assay with RPMI-8226 leukemia; -59.8% (active) with OVCAR-8 ovarian; -100% (active) with OVCAR-5 ovarian; -96.9% (active) with OVCAR-4 ovarian; -97.9% (active) with SK-OV-3 ovarian; -92.1% (active) in the assay on IGROV1 ovarian. The results for the growth in the assay with OVCAR-3 ovarian, in the assay on HS 578T breast and in the assay with NCI/ADR-RES ovarian were -86.5% (active), -61.7% (active) and -77.2% (active), respectively.
As for `CC1=C2C(=C[C@@](C)(CO)[C@@H]2O)/C(=N\N)[C@](C)(O)C12CC2`, the growth in the assay with RPMI-8226 leukemia is 56.2%; in the assay on OVCAR-8 ovarian it was 1.18% (active); with OVCAR-5 ovarian, -42.8% (active); with OVCAR-4 ovarian, -21.7% (active); in the assay with SK-OV-3 ovarian, -24.7% (active); with IGROV1 ovarian it was -11.3% (active). For the same compound, the growth with OVCAR-3 ovarian was -24.4% (active); in the assay with HS 578T breast it was -12.5% (active); with NCI/ADR-RES ovarian, -43.2% (active).
As for `COc1ccc(C(C)=C(c2ccc(OCCCN(C)C)cc2)c2ccc(OCCCN(C)C)cc2)cc1`, the growth was -66% (active) with RPMI-8226 leukemia; -92.6% (active) in the assay on OVCAR-8 ovarian; -100% (active) with OVCAR-5 ovarian; -94.6% (active) in the assay with OVCAR-4 ovarian; -99.5% (active) with SK-OV-3 ovarian; -91.1% (active) with IGROV1 ovarian. Besides, the growth is -81.3% (active) with OVCAR-3 ovarian, -68.2% (active) in the assay on HS 578T breast and -96.6% (active) with NCI/ADR-RES ovarian.
With `O=C(CS(=O)(=O)c1oc(-c2ccc(Cl)cc2)nc1S(=O)(=O)c1ccccc1)N1CCCC1`, the growth with RPMI-8226 leukemia was -13.8% (active); with OVCAR-8 ovarian it was -31.8% (active); in the assay with OVCAR-5 ovarian, -51.4% (active); in the assay on OVCAR-4 ovarian, -90.1% (active); with SK-OV-3 ovarian, 97.9%; in the assay on IGROV1 ovarian it was 74.4%. Further, the values for the growth with OVCAR-3 ovarian, in the assay with HS 578T breast and in the assay with NCI/ADR-RES ovarian were -90.1% (active), 60.2% and 9.98% (active), respectively.
`O=C1CCC(N2Cc3c(C#CCCCNC(=O)c4ccc(NC(=O)[C@@H]5NC6(CCCCC6)[C@@]6(C(=O)Nc7cc(Cl)ccc76)[C@H]5c5cccc(Cl)c5F)cc4)cccc3C2=O)C(=O)N1` (stereo partly drawn): the growth with RPMI-8226 leukemia is 43.7%; in the assay with OVCAR-8 ovarian, 69%; with OVCAR-5 ovarian, 76.6%; in the assay on OVCAR-4 ovarian it was 56.5%; in the assay with SK-OV-3 ovarian it was 74.2%; with IGROV1 ovarian, 11.7%. Further, the growth in the assay with OVCAR-3 ovarian was 72.3%; with HS 578T breast it was 46.2%; in the assay with NCI/ADR-RES ovarian it was 85.7%.
`Cc1ccc(-c2nc3ccc(C(=O)N=Nc4c(O)[nH]c5ccc([N+](=O)[O-])cc45)cc3[nH]2)cc1`: the growth in the assay with RPMI-8226 leukemia is 104%; in the assay on OVCAR-8 ovarian it was 75.3%; in the assay with OVCAR-5 ovarian, 101%; with OVCAR-4 ovarian, 55.2%; in the assay with SK-OV-3 ovarian it was 78.9%; with IGROV1 ovarian it was 89.2%. Moreover, the growth with OVCAR-3 ovarian was 21.9%; with HS 578T breast, 74.6%; with NCI/ADR-RES ovarian, 103%.
As for `Cc1ccc(/C=C(\C#N)n2nnc3c(F)cccc32)cc1`, the growth with RPMI-8226 leukemia is 6.26% (active); in the assay on OVCAR-8 ovarian, -70.7% (active); in the assay on OVCAR-5 ovarian, -7.34% (active); in the assay with OVCAR-4 ovarian it was 51.2%; with SK-OV-3 ovarian it was 29.5%; in the assay on IGROV1 ovarian, 8.21% (active). Moreover, the growth in the assay on OVCAR-3 ovarian was 0.864% (active); in the assay with HS 578T breast, 29.2%; with NCI/ADR-RES ovarian, 12.9%.

Source of the values: PubChem BioAssay (NCI).
